About 83,000 compounds went through this panel and 20% of them were active in at least one assay; those are over-represented in the sample as a whole.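 Testing used 96-well plates and a 48-hour single-concentration exposure. Example: -40 means 40% of the starting cells died.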 A number with no mark means an inactive call. Activity calls are given as the source filed them. How the source made its calls: active means growth percent below 10; inactive means the rest.

Holding throughout (assay): NCI-60 one-dose screen, 48 h (100 = growth as untreated, 0 = no growth, -100 = all killed)
What all share (conditions): 10 µM

The test system of test [1] is NCI-H23 lung.
In test [2] the test system is NCI-H226 lung.
Test [3] relates to NCI-H322M lung.
Test [4] concerns HOP-62 NSCLC.
The test system of test [5] is NCI-H460 lung.
The subject of test [6] is NCI-H522 lung.
Test [7] has as its system A549/ATCC NSCLC.
The subject of test [8] is 786-0 renal.
Test [9] relates to COLO 205 colon.
Test [10] relates to DU-145 prostate.
Test [11] deals with K-562 leukemia.
For test [12], the system named is MALME-3M melanoma.
Test [13] has as its system MDA-MB-231 breast.
The test system of test [14] is RXF 393 renal.
Test [15] relates to SF-268 CNS.
Test [16] has as its system SF-295 CNS.
Test [17] concerns SF-539 CNS.
The subject of test [18] is UACC-257 melanoma.
For test [19], the system named is M14 melanoma.
The test system of test [20] is HOP-92 NSCLC.

On to `COc1cc2c3c(n(C)c(=O)c2cc1OC)-c1cc2c(cc1C3=O)OCO2`, for which the growth in [1] is 71.9%; in test [2] it was 66.9%; in [3], 89.9%; in [4], 45.1%; in [5] it was 29.3%; in [6] it was 1.48% (active). The growth is 81.8% in test [7]; 77.1% in test [8]; 72.5% in test [9]; 56.5% in test [10]; 40.8% in test [11]; 81.6% in [12]. Further, the growth in [13] was 97.1%; in test [14], 75.7%; in [15], 59.3%; in test [16], 29.4%; in test [17] it was 63.7%; in [18], 78.2%. For the same molecule, the growth in test [19] is 63%.
On to `c1ccc(Cc2ccccc2)cc1`, for which the growth was 107% in test [1]; 112% in [2]; 96.2% in test [3]; 101% in test [4]; 109% in test [5]; 59.2% in [20]. For the same molecule, the growth in test [7] was 39.8%; in [8], 92.7%; in [10], 103%; in [11], 119%; in [12] it was 96%; in [13], 105%. Also, the growth is 107% in test [15], 110% in test [16], 93.5% in test [17] and 112% in test [19].
For `C=CCNc1ccccc1`, the growth was 102% in test [1]; 103% in test [2]; 106% in test [3]; 86.9% in test [4]; 108% in test [5]; 88.5% in [20]. In addition, the growth is 101% in test [7]; 112% in test [9]; 122% in test [10]; 113% in test [11]; 124% in [12]; 86.7% in [13]. Further, the growth is 113% in [14]; 104% in test [15]; 138% in test [16]; 104% in [17]; 102% in [18].
As to `c1cc2cccc3c4cccc5cccc(c(c1)c23)c54`, the growth is 101% in test [1]; 98.8% in test [2]; 119% in test [3]; 97.7% in [4]; 109% in [5]; 89.6% in test [20]. For the same molecule, the growth was 125% in test [7]; 104% in test [9]; 115% in test [10]; 110% in test [11]; 119% in [12]; 94.4% in [13]. The growth in [14] was 106%; in test [15], 101%; in test [16], 118%; in [17], 99%; in test [18] it was 125%; in test [19] it was 106%.
As to `CC(=O)OC(OC(C)=O)C1CCCO1` (stereo not given), the growth in [1] is 97.4%; in test [2], 103%; in [3], 114%; in [4] it was 99.2%; in [5] it was 109%; in [20] it was 94.1%. In addition, the growth in test [7] is 101%; in [10], 112%; in test [11], 135%; in [12], 112%; in test [13], 91.8%; in test [14], 115%. The growth in test [15] is 97.8%; in [16] it was 112%; in [17], 100%; in test [18], 98%.
In the case of `Cc1cc(C)cc(NCCC#N)c1`, the growth is 108% in [1]; 112% in [2]; 118% in [3]; 115% in test [4]; 107% in test [5]; 106% in [6]. For the same molecule, the growth in test [7] was 151%; in test [8], 111%; in test [9] it was 131%; in test [10] it was 114%; in [11], 102%; in test [12] it was 164%. Moreover, the growth in test [13] was 106%; in test [14], 448%; in test [15], 105%; in test [16], 103%; in test [17], 104%; in test [18], 124%. Also, the growth in test [19] was 117%.
Turning to `CC(O)COc1ccc(-c2ccccc2)cc1` (stereo not given), the growth in test [1] was 108%; in [2] it was 104%; in test [3] it was 112%; in test [4], 102%; in test [5], 99.2%; in test [20] it was 92.7%. For the same molecule, the growth was 107% in test [7]; 110% in [9]; 108% in [10]; 102% in test [11]; 115% in test [12]; 96.6% in [13]. The growth in test [14] is 106%; in test [15], 99.4%; in test [16], 107%; in test [17], 104%; in test [18], 119%; in test [19], 108%.
On to `CC(=O)c1sc2c(c1OC(=O)c1ccc(Cl)cc1Cl)c(=O)n(-c1ccccc1)c(=S)n2-c1ccccc1`, for which the growth in test [1] is 23.9%; in test [2] it was 3.85% (active); in test [3] it was -37.3% (active); in [4] it was 9.38% (active); in test [5] it was 25.2%; in test [6], -35% (active). The growth is 32.1% in test [7]; -7.98% (active) in [8]; 5.77% (active) in [9]; 44.1% in test [10]; 0.912% (active) in test [11]; -79.2% (active) in test [12]. In addition, the growth in test [13] is -41.5% (active); in test [14], 6.34% (active); in test [15], 18.9%; in [16], -32.1% (active); in test [17], -39.6% (active); in [18] it was 49%. The growth in [19] was -76.1% (active).
On to `CCCOC(=O)C(O)c1ccccc1` (stereo not given), for which the growth was 106% in test [1]; 105% in test [2]; 132% in test [3]; 99.8% in test [4]; 107% in [5]; 95% in test [20]. Besides, the growth was 126% in test [7]; 115% in test [9]; 113% in test [10]; 129% in [11]; 96.8% in [12]; 90% in test [13]. For the same molecule, the growth in [14] was 111%; in test [15] it was 99.7%; in [16], 109%; in test [17], 101%; in test [18] it was 108%; in test [19] it was 93.8%.

The record behind these values is PubChem BioAssay (NCI).
